The values that follow come from PubChem BioAssay (NCATS).

Results filed as inconclusive are left out. Where a call stands in place of a potency, no number is given. The source made the active and inactive calls. Calls follow the shape of the dose curve; as a rule, active = well fitted inhibition curve with a large enough effect; inconclusive = small, poorly fitted or top-dose-only effect; inactive = flat fitted curve, though single readings scatter.
Potency is read from the fitted curve at half-maximal effect.

In one assay the test system is CP315. The experiment in a line: qHTS profiling for inhibitors of Plasmodium falciparum proliferation (AID 504749). Also: nearly all actives have a fitted effect of over 60% in size. To be noted: P. falciparum in erythrocytes, SYBR Green DNA, 72 h; series mostly up to 28.7 µM. In a few lines:
(§1)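 In a 72 h erythrocytic culture (37 C, humidified, 5% CO2) at 2.5% hematocrit and 0.3% starting parasitemia, compounds were tested; SYBR Green I in detergent lysis buffer stained parasite DNA overnight.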
On the technique in general: Quantitative high-throughput screening tests each substance at several concentrations.
As to `S=C=Nc1ccc(N=C=S)cc1`, the Potency result is “inactive”.

With `N=C(N)n1cccn1`, the Potency entry is “inactive”.

As to `Cc1cccc(C)c1NC(=O)NC1=CCCN1C`, the Potency entry was “inactive”.

As to `Cc1cc(-c2ccc(N=Nc3ccc4c(S(=O)(=O)O)cc(S(=O)(=O)O)c(N)c4c3O)c(C)c2)ccc1N=Nc1ccc2c(S(=O)(=O)O)cc(S(=O)(=O)O)c(N)c2c1O`, the Potency result is “inactive”.

For the compound `O=P(O)(O)O`, the Potency result is “inactive”.

On to `CN(CCO)CC(O)Cn1cnc2c1c(=O)n(C)c(=O)n2C` (stereo not drawn) (tested in a mixture with another compound), for which the Potency entry is “inactive”.

With `O=C(O)Cc1cc(I)c(Oc2ccc(O)c(I)c2)c(I)c1`, the Potency result was “inactive”.

Turning to `COC1=C(OC)C(=O)C(C/C=C(\C)CC/C=C(\C)CC/C=C(\C)CC/C=C(\C)CC/C=C(\C)CC/C=C(\C)CC/C=C(\C)CC/C=C(\C)CC/C=C(\C)CCC=C(C)C)=C(C)C1=O`, the Potency result was “inactive”.

`CN=C1C=CC(=C(c2ccc(N(C)C)cc2)c2ccc(N(C)C)cc2)C=C1`: the Potency was 1.07 µM (active).

`CCOc1ccc(S(=O)(=O)O)c2cccnc12`: the Potency entry is “inactive”.

In the case of `FC(F)(F)COCC(F)(F)F`, the Potency result was “inactive”.

With `O=C(O)[C@H]1C(=CCO)O[C@H]2CC(=O)N12`, the Potency entry was “inactive”.

Consider `CC1CC(O)CC(C)(C)C1` (stereo not drawn), for which the Potency result is “inactive”.

In the case of `Cc1ncc(C[n+]2csc(CCOP(=O)(O)O)c2C)c(N)n1`, the Potency entry is “inactive”.

As to `CCCCO`, the Potency result was “inactive”.

Turning to `CCOC(=S)SSC(=S)OCC`, the Potency entry was “inactive”.

`N[C@H](CC(=O)O)C(=O)O`: the Potency result is “inactive”.

For the compound `CCC(C(=O)NC(N)=O)c1ccccc1` (stereo not drawn), the Potency result is “inactive”.

As to `CCN(CC)CCOC(=O)c1cccnc1`, the Potency entry is “inactive”.

`NC(=S)NS(=O)(=O)c1ccc(N)cc1`: the Potency result is “inactive”.

In the case of `COc1cc2c(cc1OC)[C@@H](Cc1cc(OC)c(OC)c(OC)c1)[N+](C)(CCCOC(=O)CC/C=C/CCC(=O)OCCC[N+]1(C)CCc3cc(OC)c(OC)cc3[C@H]1Cc1cc(OC)c(OC)c(OC)c1)CC2` (stereo partly drawn), the Potency entry is “inactive”.

With `Cc1ncc(COP(=O)(O)O)c(CN)c1O`, the Potency entry was “inactive”.

For `C[C@H](N)C(=O)N[C@@H](C)P(=O)(O)O`, the Potency result was “inactive”.

Turning to `CO[C@H]1C[C@@H]2CC[C@@H](C)[C@@](O)(O2)C(=O)C(=O)N2CCCC[C@H]2C(=O)O[C@H]([C@H](C)C[C@@H]2CC[C@@H](OC(=O)C(C)(CO)CO)[C@H](OC)C2)CC(=O)[C@H](C)/C=C(\C)[C@@H](O)[C@@H](OC)C(=O)[C@H](C)C[C@H](C)/C=C/C=C/C=C/1C`, the Potency entry is “inactive”.

As for `CC1=C(/C=C/C(C)=C/C=C/C(C)=C/C(=O)Oc2c(C)c(C)c3c(c2C)CC[C@@](C)(CCC[C@H](C)CCC[C@H](C)CCCC(C)C)O3)C(C)(C)CCC1`, the Potency result was “inactive”.

In the case of `CCCCCCCCCCCCCC(=O)OCC(COP(=O)([O-])OCC[N+](C)(C)C)OC(=O)CCCCCCCCCCCCC` (stereo not drawn), the Potency result is “inactive”.

On to `CC(C)c1ncc([N+](=O)[O-])n1C`, for which the Potency result is “inactive”.

With `NC(=O)[C@@H]1CCCN1C(=O)[C@H](Cc1cnc[nH]1)NC(=O)[C@@H]1CCC(=O)N1`, the Potency result is “inactive”.

With `Cc1ccccn1`, the Potency result is “inactive”.

For `Nc1nccs1`, the Potency result is “inactive”.

For the compound `O=C(NCCNCC(O)COc1ccc(O)cc1)N1CCOCC1` (stereo not drawn), the Potency entry was “inactive”.

Consider `CC(C)CCC[C@@H](C)[C@H]1CC[C@H]2[C@@H]3CC=C4C[C@@H](O)CC[C@]4(C)[C@H]3CC[C@]12C`, for which the Potency result was “inactive”.

Turning to `CS(=O)(=O)OCC(O)C(O)COS(C)(=O)=O` (stereo not drawn), the Potency result is “inactive”.

`NCC[C@H](O)C(=O)N[C@@H]1C[C@H](N)[C@@H](O[C@H]2O[C@H](CN)CC[C@H]2N)[C@H](O)[C@H]1O[C@H]1O[C@H](CO)[C@@H](O)[C@H](N)[C@H]1O`: the Potency entry is “inactive”.

In the case of `OCC(O)CO`, the Potency entry was “inactive”.

In the case of `CCOc1ccc(NC(=S)Nc2ccc(OCC)cc2)cc1`, the Potency result is “inactive”.

For `CCOC(=O)c1cc(-c2ccccc2)nc2ccc(C)cc12`, the Potency entry was “inactive”.

`OCl`: the Potency result was “inactive”.

Consider `CCc1ncnc2cc(OC)c(OC)cc12`, for which the Potency entry is “inactive”.

The test system of the next assay is CP325. The assay is described as above. The note with it: P. falciparum in erythrocytes, SYBR Green DNA, 72 h; series mostly up to 28.7 µM. In a few lines: as §1
For the compound `S=C=Nc1ccc(N=C=S)cc1`, the Potency entry was “inactive”.

In the case of `N=C(N)n1cccn1`, the Potency result was “inactive”.

For the compound `Cc1cccc(C)c1NC(=O)NC1=CCCN1C`, the Potency entry is “inactive”.

Take `Cc1cc(-c2ccc(N=Nc3ccc4c(S(=O)(=O)O)cc(S(=O)(=O)O)c(N)c4c3O)c(C)c2)ccc1N=Nc1ccc2c(S(=O)(=O)O)cc(S(=O)(=O)O)c(N)c2c1O`: the Potency entry is “inactive”.

For `O=P(O)(O)O`, the Potency entry was “inactive”.

As to `CN(CCO)CC(O)Cn1cnc2c1c(=O)n(C)c(=O)n2C` (stereo not drawn) (tested in a mixture with another compound), the Potency result is “inactive”.

Consider `O=C(O)Cc1cc(I)c(Oc2ccc(O)c(I)c2)c(I)c1`, for which the Potency entry is “inactive”.

As for `COC1=C(OC)C(=O)C(C/C=C(\C)CC/C=C(\C)CC/C=C(\C)CC/C=C(\C)CC/C=C(\C)CC/C=C(\C)CC/C=C(\C)CC/C=C(\C)CC/C=C(\C)CCC=C(C)C)=C(C)C1=O`, the Potency result was “inactive”.

Regarding `CN=C1C=CC(=C(c2ccc(N(C)C)cc2)c2ccc(N(C)C)cc2)C=C1`, the Potency was 953 nM (active).

Regarding `CCOc1ccc(S(=O)(=O)O)c2cccnc12`, the Potency entry is “inactive”.

For `FC(F)(F)COCC(F)(F)F`, the Potency result is “inactive”.

For the compound `O=C(O)[C@H]1C(=CCO)O[C@H]2CC(=O)N12`, the Potency entry was “inactive”.

Take `CC1CC(O)CC(C)(C)C1` (stereo not drawn): the Potency result is “inactive”.

Consider `Cc1ncc(C[n+]2csc(CCOP(=O)(O)O)c2C)c(N)n1`, for which the Potency result was “inactive”.

Consider `CCCCO`, for which the Potency entry is “inactive”.

Regarding `CCOC(=S)SSC(=S)OCC`, the Potency entry is “inactive”.

Regarding `N[C@H](CC(=O)O)C(=O)O`, the Potency entry is “inactive”.

As for `CCC(C(=O)NC(N)=O)c1ccccc1` (stereo not drawn), the Potency result is “inactive”.

On to `CCN(CC)CCOC(=O)c1cccnc1`, for which the Potency result was “inactive”.

Take `NC(=S)NS(=O)(=O)c1ccc(N)cc1`: the Potency entry was “inactive”.

Consider `COc1cc2c(cc1OC)[C@@H](Cc1cc(OC)c(OC)c(OC)c1)[N+](C)(CCCOC(=O)CC/C=C/CCC(=O)OCCC[N+]1(C)CCc3cc(OC)c(OC)cc3[C@H]1Cc1cc(OC)c(OC)c(OC)c1)CC2` (stereo partly drawn), for which the Potency result was “inactive”.

For `Cc1ncc(COP(=O)(O)O)c(CN)c1O`, the Potency result was “inactive”.

On to `C[C@H](N)C(=O)N[C@@H](C)P(=O)(O)O`, for which the Potency result is “inactive”.

Take `CO[C@H]1C[C@@H]2CC[C@@H](C)[C@@](O)(O2)C(=O)C(=O)N2CCCC[C@H]2C(=O)O[C@H]([C@H](C)C[C@@H]2CC[C@@H](OC(=O)C(C)(CO)CO)[C@H](OC)C2)CC(=O)[C@H](C)/C=C(\C)[C@@H](O)[C@@H](OC)C(=O)[C@H](C)C[C@H](C)/C=C/C=C/C=C/1C`: the Potency result was “inactive”.

As to `CC1=C(/C=C/C(C)=C/C=C/C(C)=C/C(=O)Oc2c(C)c(C)c3c(c2C)CC[C@@](C)(CCC[C@H](C)CCC[C@H](C)CCCC(C)C)O3)C(C)(C)CCC1`, the Potency result is “inactive”.

Regarding `CCCCCCCCCCCCCC(=O)OCC(COP(=O)([O-])OCC[N+](C)(C)C)OC(=O)CCCCCCCCCCCCC` (stereo not drawn), the Potency result is “inactive”.

Take `CC(C)c1ncc([N+](=O)[O-])n1C`: the Potency result is “inactive”.

As to `NC(=O)[C@@H]1CCCN1C(=O)[C@H](Cc1cnc[nH]1)NC(=O)[C@@H]1CCC(=O)N1`, the Potency entry is “inactive”.

On to `Cc1ccccn1`, for which the Potency result is “inactive”.

Turning to `Nc1nccs1`, the Potency entry is “inactive”.

As for `O=C(NCCNCC(O)COc1ccc(O)cc1)N1CCOCC1` (stereo not drawn), the Potency result was “inactive”.

As to `CC(C)CCC[C@@H](C)[C@H]1CC[C@H]2[C@@H]3CC=C4C[C@@H](O)CC[C@]4(C)[C@H]3CC[C@]12C`, the Potency entry was “inactive”.

With `CS(=O)(=O)OCC(O)C(O)COS(C)(=O)=O` (stereo not drawn), the Potency result is “inactive”.

Regarding `NCC[C@H](O)C(=O)N[C@@H]1C[C@H](N)[C@@H](O[C@H]2O[C@H](CN)CC[C@H]2N)[C@H](O)[C@H]1O[C@H]1O[C@H](CO)[C@@H](O)[C@H](N)[C@H]1O`, the Potency entry is “inactive”.

Regarding `OCC(O)CO`, the Potency entry was “inactive”.

As for `CCOc1ccc(NC(=S)Nc2ccc(OCC)cc2)cc1`, the Potency result was “inactive”.

As to `CCOC(=O)c1cc(-c2ccccc2)nc2ccc(C)cc12`, the Potency result was “inactive”.

For `OCl`, the Potency result is “inactive”.

In the case of `CCc1ncnc2cc(OC)c(OC)cc12`, the Potency result is “inactive”.
